Test results from PubChem BioAssay AID645 (SRMLSC, 2007).
Hit rate of the full screen: of about 65,000 compounds, about 450 (0.69%) were called active. Only a selection was taken, and actives are over-represented in it overall. Unmarked numbers belong to inactive results.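 How the source made its calls: active means HER2 level under 5% of the carrier-only control; inconclusive means no clear call, values can overlap the other calls; inactive means the rest.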

Molecular target: Receptor tyrosine-protein kinase erbB-2 (Homo sapiens) (UniProt P04626)
Sequence (P04626 whole entry, looked up): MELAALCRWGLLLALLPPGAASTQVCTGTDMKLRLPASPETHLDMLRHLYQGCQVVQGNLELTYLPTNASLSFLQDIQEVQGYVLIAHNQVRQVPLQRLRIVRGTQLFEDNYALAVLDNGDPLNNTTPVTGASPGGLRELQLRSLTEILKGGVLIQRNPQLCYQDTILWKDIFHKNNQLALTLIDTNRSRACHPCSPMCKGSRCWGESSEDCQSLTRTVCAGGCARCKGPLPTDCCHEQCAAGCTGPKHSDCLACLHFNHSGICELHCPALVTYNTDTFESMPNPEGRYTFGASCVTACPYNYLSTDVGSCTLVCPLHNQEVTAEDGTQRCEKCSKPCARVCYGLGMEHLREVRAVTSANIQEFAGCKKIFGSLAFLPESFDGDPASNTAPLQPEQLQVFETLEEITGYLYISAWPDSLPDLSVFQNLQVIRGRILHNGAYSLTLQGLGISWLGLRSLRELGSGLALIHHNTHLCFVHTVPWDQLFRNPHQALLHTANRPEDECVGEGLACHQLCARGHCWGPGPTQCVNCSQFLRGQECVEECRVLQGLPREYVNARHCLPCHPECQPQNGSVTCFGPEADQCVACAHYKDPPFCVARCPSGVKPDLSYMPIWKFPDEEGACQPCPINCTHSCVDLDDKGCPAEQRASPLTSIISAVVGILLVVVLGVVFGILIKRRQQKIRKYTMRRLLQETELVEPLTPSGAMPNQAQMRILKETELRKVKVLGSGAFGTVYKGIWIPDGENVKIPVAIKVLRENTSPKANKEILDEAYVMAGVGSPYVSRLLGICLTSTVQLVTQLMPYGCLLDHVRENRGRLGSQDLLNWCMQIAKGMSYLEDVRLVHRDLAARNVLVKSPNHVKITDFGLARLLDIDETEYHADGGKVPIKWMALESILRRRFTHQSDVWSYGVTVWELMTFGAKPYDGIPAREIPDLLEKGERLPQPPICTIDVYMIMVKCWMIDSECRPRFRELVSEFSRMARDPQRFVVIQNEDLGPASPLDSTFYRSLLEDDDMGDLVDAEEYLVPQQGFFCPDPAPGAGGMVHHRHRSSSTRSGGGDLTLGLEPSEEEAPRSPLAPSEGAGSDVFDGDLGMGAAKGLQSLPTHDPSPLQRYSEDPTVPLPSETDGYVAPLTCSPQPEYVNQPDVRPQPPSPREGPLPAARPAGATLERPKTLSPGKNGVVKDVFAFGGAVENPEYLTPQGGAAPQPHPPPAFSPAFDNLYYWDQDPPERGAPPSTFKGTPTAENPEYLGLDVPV
Test: reducers of endogenous HER2 protein levels – SKBR-3 cells, AlphaScreen, 66K library, primary screen (AID 645);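 further: 100% = DMSO carrier and 0% = 500 nM PU-H71 HSP90 inhibitor; lower value means stronger loss of Her2 protein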
Details: SKBR-3 HER2 protein level, 18-24 h, at 10 µM, hits give low values

Structure (SMILES)	HER2 level % of control
CC(=O)N1CN2CN(C(C)=O)CC(C(=O)c3ccc(Br)cc3)(C2)C1	119%
CC(=O)c1c(O)n(C2CCCCCC2)c(=O)[nH]c1=O	69.8%
Cc1ccc(Cn2nnnc2CN2CCC(n3nnc4ccccc43)CC2)cc1	69.1%
CCC(=NCCCO)c1c(O)n(-c2ccc(OC)cc2)c(=O)[nH]c1=O	92.7%
CC(=NCC1CCCO1)c1c(O)n(-c2ccccc2)c(=O)[nH]c1=O (stereo not given)	-16.3% (active)
